Screening results from PubChem.
The entries come from a sample that favours hits as a whole.
DUX4 inh: blocks DUX4-driven transcriptional activation; 293T-iDUX4 ZSCAN4-Gaussia luciferase reporter, 24 h; hits give low values; activity change, negative = inhibition, % (concentration not given with the values); hit rate 0.8% among 37,000;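 active = mean inhibition of at least 10% in the main channel, exceeding the control channel by a set limit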;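 also: 0% = median of neutral control wells and -100% = median of positive control wells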
Numbers without * were called inactive; ! = not active in a repeat.

SMILES	DUX4 inh
Cn1cnc(S(=O)(=O)N2CCCCN3[C@H](CO)[C@H](c4ccc(-c5cccc(F)c5)cc4)[C@H]3C2)c1	1
O=S(=O)(c1cccs1)N1CCCCN2[C@@H](CO)[C@H](c3ccc(Br)cc3)[C@@H]2C1	-14*
COc1ccc2c3c(n(C)c2c1)[C@H](CO)N(Cc1ccccc1)CC31CN(C(=O)C2CC2)C1	0
CN1c2ccc(C#Cc3ccccc3F)cc2[C@H]2[C@H](CCN2C(=O)c2cnccn2)[C@H]1CO	-29*
OC[C@@H]1[C@@H](c2ccccc2)C2(CN(CC3CCOCC3)C2)N1Cc1nccs1	-1
C[C@H](CO)N1C[C@H](C)[C@@H](CN(C)Cc2ccc(C(F)(F)F)cc2)OCc2cnnn2CCCC1=O	6
CN1CCN(C(=O)C[C@H]2CC[C@@H]3[C@H](COC[C@H](O)CN3C(=O)Nc3ccc4c(c3)OCO4)O2)CC1	6
C[C@H](NC(=O)C[C@@H]1C[C@H]2c3cc(NC(=O)Nc4ccc(C(F)(F)F)cc4)ccc3O[C@H]2[C@H](CO)O1)c1ccccc1	-14*
O=C(Cc1ccccc1)N1CC(=O)N2[C@@H](CO)[C@H](c3ccc(C#CCc4ccccc4)cc3)[C@@H]2C1	0
CO[C@H]1CC[C@@H]2CCN(C)C(=O)[C@H](C)N(C)C(=O)c3cc(C#N)ccc3OC[C@H]1O2	-6
O=C(C[C@@H]1CC[C@@H]2[C@H](COC[C@H](O)CN2S(=O)(=O)c2ccc(F)cc2)O1)N[C@@H]1CCN(Cc2ccccc2)C1	10
C/C=C/c1ccc([C@@H]2[C@H]3CN(CCC(F)(F)F)CCCCN3[C@H]2CO)cc1	5
O=C(O)C[C@H]1CC[C@@H](NC(=O)CCN2CCCCC2)[C@H](CO)O1	-3
C(=C\c1ccc(C2[C@@H]3CN(Cc4cccnc4)C[C@H]2N3)cc1)/c1ccccc1 (some centres not stated)	-45*!
C[C@@H]1CN([C@H](C)CO)C(=O)c2c(c3ccccc3n2C)-c2ccccc2CO[C@H]1CN(C)C(=O)Nc1ccccc1C(F)(F)F	-4
OC[C@@H]1[C@@H](c2ccc(C#Cc3cccnc3)cc2)[C@H]2CN(Cc3ccccc3F)CCCCN12	-45*
CCC(=O)N1CC2(CCN(S(C)(=O)=O)CC2)c2c(n(C)c3cc(OC)ccc23)[C@@H]1CO	14
C[C@H]1CN([C@@H](C)CO)C(=O)c2c(c3ccccc3n2C)-c2ccccc2CO[C@H]1CN(C)Cc1ccc(O)cc1	5
COc1ccccc1-c1ccc([C@H]2[C@H](CO)N3CCCCN(Cc4ccncc4)C[C@@H]23)cc1	2
CN(C)C(=O)[C@H]1[C@H](CO)[C@H]2Cn3c(ccc(C4=CCCC4)c3=O)[C@@H]1N2C	9
Cc1ccc(S(=O)(=O)N2[C@@H]3CNC[C@H]2C3c2ccc(-c3cccnc3)cc2)cc1 (some centres not stated)	-1
COc1ccc2c3c(n(C)c2c1)[C@@H](CO)N(C(=O)c1ccccc1)CC31CCN(CC2CC2)CC1	-2
COc1cccc(-c2ccc(C3[C@H]4CNC[C@@H]3N4S(=O)(=O)c3cn(C)cn3)cc2)c1 (some centres not stated)	14
C[C@@H]1CN([C@H](C)CO)C(=O)c2cc(N(C)C)ccc2O[C@@H](C)CCCCO[C@@H]1CN(C)Cc1ccc(C(=O)Nc2ccccc2N)cc1	-1
CCCNC(=O)N1C[C@@H]2[C@H](c3ccccc31)[C@H](CO)N2Cc1ccc(F)cc1	1
SMILES	DUX4 inh
CO[C@H]1CN(C)C(=O)c2ccc(NS(C)(=O)=O)cc2OC[C@H](C)N(Cc2ccccn2)C[C@@H]1C	6
O=C(CC1CC1)Nc1ccc2c(c1)[C@H]1C[C@@H](CC(=O)NC3CCCCC3)O[C@@H](CO)[C@H]1O2	8
Cc1cccc(S(=O)(=O)N2CCCCN3[C@H](C2)[C@H](c2ccc(C#C[C@@H](C)O)cc2)[C@@H]3CO)c1	4
COc1ccccc1-c1ccc(C2[C@@H]3CN(S(=O)(=O)c4ccc(C)cc4)C[C@H]2N3)cc1 (some centres not stated)	-34*!
CCCC(=O)N1CC2(CCN(C(=O)NC(C)C)CC2)c2c([nH]c3cc(OC)ccc23)[C@H]1CO	13
COc1ccc2c3c(n(C)c2c1)[C@@H](CO)NCC31CN(Cc2ccc(-c3ccccn3)cc2)C1	-3
C[C@H](CO)N1C[C@H](C)[C@H](CN(C)Cc2ccc(C(=O)Nc3ccccc3N)cc2)OCc2cnnn2CCCC1=O	-16*
O=C(NC1CCCC1)N1CC2(C1)[C@H](c1ccccc1)[C@H](CO)N2CC1CC1	-3
COc1cccc(NC(=O)N2C[C@@H](O)COC[C@@H]3O[C@H](CC(=O)NCc4ccccc4F)CC[C@H]32)c1	1
O=C(c1ccccc1)N1CC[C@H]2[C@H](CO)Nc3ccc(C#Cc4cccc(F)c4)cc3[C@H]21	1
O=C(C[C@@H]1CC[C@@H]2NC[C@H](O)COC[C@H]2O1)NCc1ccc(Oc2ccccc2)cc1	1
C[C@H]1CN([C@@H](C)CO)C(=O)c2c(c3ccccc3n2C)-c2ccccc2CO[C@@H]1CN(C)C	-8
COc1ccc2c3c(n(C)c2c1)[C@H](CO)N(C(=O)Cc1ccccc1)CC31CCN(C(C)=O)CC1	16
C(=C\c1ccc(C2[C@H]3CNC[C@@H]2N3Cc2cncnc2)cc1)/c1ccccc1 (some centres not stated)	4
C/C=C/c1ccc([C@@H]2[C@@H](CO)N3CCCCN(C(=O)Nc4cc(F)ccc4F)C[C@@H]23)cc1	-13*
C[C@H](CO)N1C[C@H](C)[C@H](CN(C)Cc2cccc(O)c2)OCc2ccccc2-c2c(n(C)c3ccccc23)C1=O	-29*
COc1ccc2c3c(n(C)c2c1)[C@H](CO)NCC31CCN(Cc2ccc(-c3ccccn3)cc2)CC1	-4
Cc1cccc(-c2ccc([C@H]3[C@@H](CO)N4CCCCN(Cc5ccncc5)C[C@@H]34)cc2)c1	7
COc1ccc2c3c([nH]c2c1)[C@H](CO)N(C(=O)CC1CC1)CC31CN(Cc2ccncc2)C1	4
N#Cc1ccc(-c2ccc(C3[C@@H]4CN(C(=O)Cc5ccccc5)C[C@H]3N4)cc2)cc1 (some centres not stated)	-53*!
O=C(C[C@H]1CC[C@@H](NC(=O)c2ccc3c(c2)OCO3)[C@@H](CO)O1)NCc1ccc(Oc2ccccc2)cc1	-45*
CS(=O)(=O)Nc1ccc2c(c1)[C@@H]1C[C@@H](CC(=O)NCC3CC3)O[C@H](CO)[C@@H]1O2	3
Cc1cccc(S(=O)(=O)N2CCCCN3[C@@H](CO)[C@H](c4ccc(C#C[C@@H](C)O)cc4)[C@@H]3C2)c1	-26*
N#Cc1cccc(-c2ccc3c(c2)[C@@H]2[C@@H](CCN2S(=O)(=O)c2ccccc2)[C@@H](CO)N3)c1	-4
OC[C@H]1[C@@H](c2ccc(C#Cc3cccnc3)cc2)[C@@H]2CN(Cc3ccccc3F)CCCCN12	-51*
C[C@@H]1CN([C@H](C)CO)C(=O)c2ccccc2-c2ccccc2CO[C@@H]1CN(C)Cc1ccc(C(=O)O)cc1	3
O=C(N[C@H]1C=C[C@H](CC(=O)N2CCOCC2)O[C@@H]1CO)c1ccccn1	3
C[C@@H]1CN([C@H](C)CO)C(=O)c2ccccc2-c2ccccc2CO[C@@H]1CN(C)Cc1cccc(F)c1	-7
CN(C)C(=O)c1ccc(-c2ccccc2[C@@H]2[C@@H](C#N)N(C(=O)C3CC3)[C@@H]2CO)cc1	23
